Assay: qHTS profiling of the MIPE4 collection as inhibitors of Plasmodium falciparum (DD2) proliferation (AID 743345)
Conditions: P. falciparum Dd2 in erythrocytes, SYBR Green DNA, 72 h; at 28.5 µM (top of the series) unless noted
Description: Plasmodium falciparum is a virulent malarial parasite that kills 1-2 million people worldwide each year. Transmitted by mosquitoes, the sporozoite form of the parasite enters the blood stream to infect hepatocytes, where they become merozoites that infect red blood cells (erythrocytes). Within erythrocytes, merozoites begin a […] cycle of growth and division, after which the parasite is released to infect new red blood cells. Gametocytes, which form within erythrocytes as well, circulate in the bloodstream and are ingested by the mosquito, thereby completing the life cycle. To profile malarial isolates for differential chemical responses and to identify inhibitors of malarial growth, an assay that measures P. falciparum growth and replication within erythrocytes was employed. This assay uses a DNA binding fluorescent dye (SYBR Green) to detect parasite DNA following cell lysis. Because mature erythrocytes lack DNA, only Plasmodium-derived DNA is detected.
The SYBR Green viability assay was adapted from a method described previously (Plouffe et al., 2008). For screening 3 ul culture medium was dispensed into 1536 well black clear bottom plates (Aurora Biotechnologies) using a Multidrop Combi (Thermo Fisher Scientific Inc.), 23 nL compounds in DMSO were added by a pin tool (Kalypsys), and 5 ul of erythrocytes infected with P. falciparum (0.3% parasitemia, 2.5% hematocrit final concentration) were added. The plates were incubated at 37 C in a humidified incubator in 5% CO2 for 72 h, and 2 ul lysis buffer (20 mM Tris HCl, 10 mM EDTA, 0.16% saponin, 1.6% triton X, 10X SYBR Green I supplied as 10,000X […] by Invitrogen) was added to each well. The plates were mixed for 25 sec with gentle shaking and incubated overnight at room temperature in the dark. The following morning, fluorescence intensity at 485(14) nm excitation and 535(25) nm emission wavelengths was measured on an EnVision (Perkin Elmer) plate reader. Plate reads were normalized relative to the control inhibitor (0.29 uM artemisinin) and vehicle (DMSO) wells present on each plate and then corrected by an algorithm using vehicle-only control plates at the beginning and end of the compound plate stack.

Q: With `CC1C(=O)OC2C(O)C34C5CC(C(C)(C)C)C36C(OC(=O)C6O)OC4(C(=O)O5)C12O` (stereo not given) as the molecule, how does the parasite growth remaining, % of DMSO control (lower = more inhibition) read?
A: 94.5%

Q: For `CON(C)C(=O)N1N=C(c2cc(F)ccc2F)S[C@]1(CCCN)c1ccccc1`, which parasite growth remaining, % of DMSO control (lower = more inhibition) is on record?
A: 10.1%

Q: For `NC(=O)c1nnn(Cc2cc(Cl)c(C(=O)c3ccc(Cl)cc3)c(Cl)c2)c1N`, which parasite growth remaining, % of DMSO control (lower = more inhibition) is on record?
A: 33.4%

Q: With `C=C1c2cccc(O)c2C(O)=C2C(=O)[C@@]3(O)C(O)=C(C(N)=O)C(=O)[C@@H](N(C)C)[C@@H]3[C@@H](O)[C@H]12` as the molecule, how does the parasite growth remaining, % of DMSO control (lower = more inhibition) read?
A: 36.4%

Q: For `CN1N=C(N)c2cn([C@@H]3O[C@H](COP(=O)(O)O)[C@@H](O)[C@@H]3O)c3ncnc1c23`, which parasite growth remaining, % of DMSO control (lower = more inhibition) is on record?
A: 100%

Q: Which parasite growth remaining, % of DMSO control (lower = more inhibition) does the source give for `CC=C1C2C=C(C)CC1(N)c1ccc(=O)[nH]c1C2` (stereo not given) here?
A: 19.1%

Q: For `CC(C)CNc1ccnc(NCc2csc(-c3ccccc3)n2)n1`, which parasite growth remaining, % of DMSO control (lower = more inhibition) is on record?
A: 31.7%

Q: Which parasite growth remaining, % of DMSO control (lower = more inhibition) does the source give for `CN(C)CCOc1cc(-c2cn[nH]c2)ccc1NC(=O)C1COc2ccccc2O1` (stereo not given) here?
A: 61.4%

Q: Which parasite growth remaining, % of DMSO control (lower = more inhibition) does the source give for `N#Cc1ccc(Oc2ccc3c(c2)COB3O)cc1` here?
A: 91.9%

Q: For `C[C@@H](O)[C@H]1C(=O)N2C(C(=O)OCOC(=O)C(C)(C)C)=C(SC3CN(C4=NCCS4)C3)[C@H](C)[C@H]12`, which parasite growth remaining, % of DMSO control (lower = more inhibition) is on record?
A: 99.9%

Q: Which parasite growth remaining, % of DMSO control (lower = more inhibition) does the source give for `C#CCN(C)CC1=Cc2ccccc2Oc2ccccc21` here?
A: 76.6%

Q: For `O=C(Nc1cccc(Cl)c1)Nc1ncc(CCNc2ncnc3ccsc23)s1`, which parasite growth remaining, % of DMSO control (lower = more inhibition) is on record?
A: 67.5%

Q: For `CNC(=O)c1cc(COc2nnc(Nc3ccc(Cl)cc3)c3ccoc23)ccn1`, which parasite growth remaining, % of DMSO control (lower = more inhibition) is on record?
A: 79.6%

Q: Which parasite growth remaining, % of DMSO control (lower = more inhibition) does the source give for `CCC(C)SSc1ncc[nH]1` (stereo not given) here?
A: 94.1%

Q: Which parasite growth remaining, % of DMSO control (lower = more inhibition) does the source give for `CN(C)N=Nc1nc[nH]c1C(N)=O` here?
A: 94.4%

Q: With `COc1cc([C@@H]2c3cc4c(cc3[C@@H](O[C@@H]3O[C@@H]5CO[C@@H](C)O[C@@H]5[C@H](O)[C@@H]3O)[C@H]3COC(=O)[C@H]23)OCO4)cc(OC)c1O` as the molecule, how does the parasite growth remaining, % of DMSO control (lower = more inhibition) read?
A: 11%

Q: For `CN[C@@H]1CN(c2ccc3c(=O)c(C(=O)O)cn(-c4nccs4)c3n2)C[C@@H]1OC`, which parasite growth remaining, % of DMSO control (lower = more inhibition) is on record?
A: 7.58% [at 9.64 µM]

Q: Which parasite growth remaining, % of DMSO control (lower = more inhibition) does the source give for `Cc1cc(C(C)Nc2ccccc2)c2nc(N3CCOCC3)cc(=O)n2c1` (stereo not given) here?
A: 71.3%

Q: Which parasite growth remaining, % of DMSO control (lower = more inhibition) does the source give for `CCOC(=O)N1c2ccc(C(F)(F)F)cc2[C@@H](N(Cc2cc(C(F)(F)F)cc(C(F)(F)F)c2)C(=O)OC)C[C@H]1CC` here?
A: 7.82%

Q: With `COC(=O)[C@H](c1ccccc1Cl)N1CCc2sccc2C1` as the molecule, how does the parasite growth remaining, % of DMSO control (lower = more inhibition) read?
A: 79%

Q: Which parasite growth remaining, % of DMSO control (lower = more inhibition) does the source give for `Cc1ccccc1C(C(=O)NC1CCCCC1)N(C(=O)CNc1ccc(C#N)cc1)c1cccc(F)c1` (stereo not given) here?
A: 93.3%

Q: With `CNC(=O)c1cc(Oc2ccc(NC(=O)Nc3ccc(Cl)c(C(F)(F)F)c3)c(F)c2)ccn1` as the molecule, how does the parasite growth remaining, % of DMSO control (lower = more inhibition) read?
A: 33.1%

Q: Which parasite growth remaining, % of DMSO control (lower = more inhibition) does the source give for `CN(C)CC[C@H](CSc1ccccc1)Nc1ccc(S(=O)(=O)NC(=O)c2ccc(N3CCN(Cc4ccccc4-c4ccc(Cl)cc4)CC3)cc2)cc1[N+](=O)[O-]` here?
A: 61.7%

Q: With `Nc1ncnc2c1ncn2[C@@H]1O[C@H](CO)[C@@H](O)[C@@H]1O` as the molecule, how does the parasite growth remaining, % of DMSO control (lower = more inhibition) read?
A: 98%

Q: For `Cc1ccc(S(=O)(=O)Nc2nc3ccccc3nc2Nc2ccc3nsnc3c2)cc1`, which parasite growth remaining, % of DMSO control (lower = more inhibition) is on record?
A: 88% [at 9.64 µM]

Q: Which parasite growth remaining, % of DMSO control (lower = more inhibition) does the source give for `C=CC(=O)Nc1cccc(Sc2nc(Nc3ccc(N4CCN(C)CC4)cc3)ncc2Cl)c1` here?
A: 10.2%

Q: For `COc1ccc(Cn2ccc3ccc(C(=O)NO)cc32)cc1`, which parasite growth remaining, % of DMSO control (lower = more inhibition) is on record?
A: 13.4%

Q: With `C=CC[N+]1([C@H]2C[C@H]3[C@@H]4CC[C@H]5C[C@H](O)[C@@H](N6CCOCC6)C[C@]5(C)[C@@H]4CC[C@]3(C)[C@H]2OC(C)=O)CCCC1` as the molecule, how does the parasite growth remaining, % of DMSO control (lower = more inhibition) read?
A: 41%

Q: For `CCCCOCCOc1nc(-c2ccc(C(=O)O)c(F)c2)sc1C`, which parasite growth remaining, % of DMSO control (lower = more inhibition) is on record?
A: 98.4%

Q: With `CC(O)=C(C#N)C(=O)Nc1ccc(C(F)(F)F)cc1` as the molecule, how does the parasite growth remaining, % of DMSO control (lower = more inhibition) read?
A: 89.7%

Q: With `COc1cc2nc(-c3cc(F)ccc3O)nc(N[C@@H]3CNC[C@@H]3C(C)(C)O)c2cc1OC` as the molecule, how does the parasite growth remaining, % of DMSO control (lower = more inhibition) read?
A: 6.09%

Q: With `CC1CNc2c(cccc2S(=O)(=O)N[C@@H](CCCN=C(N)N)C(=O)N2CC[C@@H](C)C[C@@H]2C(=O)O)C1` (stereo not given in full) as the molecule, how does the parasite growth remaining, % of DMSO control (lower = more inhibition) read?
A: 91.3%

Q: For `N#CC1(c2cccc(C(=O)Nc3cc(Oc4ccc5nc(NC(=O)C6CC6)sc5n4)ccc3F)c2Cl)CC1`, which parasite growth remaining, % of DMSO control (lower = more inhibition) is on record?
A: 28.8%

Q: Which parasite growth remaining, % of DMSO control (lower = more inhibition) does the source give for `CC(=O)Nc1cccc(-n2c(=O)n(C3CC3)c(=O)c3c(Nc4ccc(I)cc4F)n(C)c(=O)c(C)c32)c1` here?
A: 6.3%

Q: Which parasite growth remaining, % of DMSO control (lower = more inhibition) does the source give for `Cc1c(-c2cccc3c(CCCOc4cccc5ccccc45)c(C(=O)O)n(Cc4cccnc4)c23)c(COc2ccc(N3CCN([S+](=O)([O-])N(C)C)CC3)cc2)nn1C` here?
A: 7.43%

Q: For `Cn1c(=O)c(Oc2ccc(F)cc2F)cc2cnc(NC3CCOCC3)nc21`, which parasite growth remaining, % of DMSO control (lower = more inhibition) is on record?
A: 86.4%

Q: For `O=C1C(c2c(O)[nH]c3ccccc23)=Nc2ccccc21`, which parasite growth remaining, % of DMSO control (lower = more inhibition) is on record?
A: 86.5%

Q: Which parasite growth remaining, % of DMSO control (lower = more inhibition) does the source give for `COc1cc([C@H]2Oc3cc([C@H]4Oc5cc(O)cc(O)c5C(=O)[C@H]4O)ccc3O[C@H]2CO)ccc1O` here?
A: 18.5%

Q: Which parasite growth remaining, % of DMSO control (lower = more inhibition) does the source give for `NC[C@H]1O[C@H](O[C@@H]2[C@@H](O)[C@@H](O[C@H]3O[C@H](CO)[C@@H](O)[C@H](N)[C@@H]3O)[C@H](N)C[C@@H]2N)[C@H](O)[C@@H](O)[C@H]1O` here?
A: 100%

Q: With `CNC(=O)[C@H](Cc1ccccc1)NC(=O)[C@H](CC(C)C)[C@H](CSc1cccs1)C(=O)NO` as the molecule, how does the parasite growth remaining, % of DMSO control (lower = more inhibition) read?
A: 8.14%
